# Experimental data as given in paper PMC5540273 (PLoS ONE, 2017).
# Like-named read-outs stand apart in the source and are kept apart here.
# Columns and labels:
# PRKD3 = settings: concentration: 1 μM, replicates: in singlicate; n = 1
# PRKG1 = settings: n = 1
# PRKG2 = settings: concentration: 1 μM, replicates: in singlicate; n = 1
# PRKR = system: T1, PRKR; settings: concentration: 1 μM, replicates: in singlicate; n = 1
# T1 construct: gene EIF2AK2
# PRKX = settings: n = 1
# PRP4 = settings: concentration: 1 μM, replicates: in singlicate; n = 1
# PYK2 = system: T2, PYK2; settings: concentration: 1 μM, replicates: in singlicate; n = 1
# T2 construct: gene PTK2B
# QSK = settings: concentration: 1 μM, replicates: in singlicate; n = 1
# RAF1 = settings: concentration: 1 μM, replicates: in singlicate; n = 1
# RET = settings: concentration: 1 μM, replicates: in singlicate; n = 1
# RIOK1 = settings: concentration: 1 μM, replicates: in singlicate; n = 1
# RIOK2 = settings: concentration: 1 μM, replicates: in singlicate; n = 1
# RIOK3 = settings: concentration: 1 μM, replicates: in singlicate; n = 1
# RIPK1 = settings: concentration: 1 μM, replicates: in singlicate; n = 1
# RIPK2 = settings: concentration: 1 μM, replicates: in singlicate; n = 1
# RIPK4 = settings: concentration: 1 μM, replicates: in singlicate; n = 1
# RIPK5 = settings: concentration: 1 μM, replicates: in singlicate; n = 1
# ROCK1 = settings: concentration: 1 μM, replicates: in singlicate; n = 1
# ROCK2 = settings: n = 1
# ROS1 = settings: concentration: 1 μM, replicates: in singlicate; n = 1
# [1] = concentration: 1 μM, replicates: in singlicate
# 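Further: KINOMEscan kinase panel screen.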
smiles,measurement,setting,value
CN(c1ccc(NC(=O)Nc2cc(C(F)(F)F)ccc2F)cc1)c1ccnc(Nc2ccc(S(N)(=O)=O)cc2)n1 [GW809893],%Inh,PRKD3,0%
same,%Inh,PRKG1; [1],16%
same,%Inh,PRKG2,17%
same,%Inh,PRKR,3%
same,%Inh,PRKX; [1],0%
same,%Inh,PRP4,14%
same,%Inh,PYK2,94.8%
same,%Inh,QSK,25%
same,%Inh,RAF1,88%
same,%Inh,RET,100%
same,%Inh,RIOK1,24%
same,%Inh,RIOK2,2%
same,%Inh,RIOK3,40%
same,%Inh,RIPK1,99.1%
same,%Inh,RIPK2,73%
same,%Inh,RIPK4,26%
same,%Inh,RIPK5,47%
same,%Inh,ROCK1,0%
same,%Inh,ROCK2; [1],24%
same,%Inh,ROS1,95.9%
Cl.NC(=O)c1cccc(Nc2nccc(Nc3ccc(Oc4c(Cl)cccc4Cl)c(Cl)c3)n2)c1 [GW659009],%Inh,PRKD3,21%
same,%Inh,PRKG1; [1],0%
same,%Inh,PRKG2,0%
same,%Inh,PRKR,0%
same,%Inh,PRKX; [1],0%
same,%Inh,PRP4,20%
same,%Inh,PYK2,0%
same,%Inh,QSK,0%
same,%Inh,RAF1,88%
same,%Inh,RET,0%
same,%Inh,RIOK1,56%
same,%Inh,RIOK2,53%
same,%Inh,RIOK3,51%
same,%Inh,RIPK1,0%
same,%Inh,RIPK2,84%
same,%Inh,RIPK4,0%
same,%Inh,RIPK5,10%
same,%Inh,ROCK1,0%
same,%Inh,ROCK2; [1],10%
same,%Inh,ROS1,0%
O=C(Nc1cccc(-c2nn3ccccc3c2-c2ccnc(Nc3cccc(C(F)(F)F)c3)n2)c1)c1c(F)cccc1F [GSK292658],%Inh,PRKD3,29%
same,%Inh,PRKG1; [1],3%
same,%Inh,PRKG2,0%
same,%Inh,PRKR,0%
same,%Inh,PRKX; [1],8%
same,%Inh,PRP4,5%
same,%Inh,PYK2,0%
same,%Inh,QSK,2%
same,%Inh,RAF1,72%
same,%Inh,RET,73%
same,%Inh,RIOK1,17%
same,%Inh,RIOK2,6%
same,%Inh,RIOK3,0%
same,%Inh,RIPK1,7%
same,%Inh,RIPK2,63%
same,%Inh,RIPK4,0%
same,%Inh,RIPK5,0%
same,%Inh,ROCK1,0%
same,%Inh,ROCK2; [1],1%
same,%Inh,ROS1,0%
COc1cccc(-c2ccc3c(NC(=O)C4CC4)n[nH]c3n2)c1 [SB-710903],%Inh,PRKD3,0%
same,%Inh,PRKG1; [1],0%
same,%Inh,PRKG2,0%
same,%Inh,PRKR,0%
same,%Inh,PRKX; [1],0%
same,%Inh,PRP4,70%
same,%Inh,PYK2,6%
same,%Inh,QSK,0%
same,%Inh,RAF1,12%
same,%Inh,RET,6%
same,%Inh,RIOK1,38%
same,%Inh,RIOK2,0%
same,%Inh,RIOK3,0%
same,%Inh,RIPK1,99.5%
same,%Inh,RIPK2,15%
same,%Inh,RIPK4,27%
same,%Inh,RIPK5,1%
same,%Inh,ROCK1,38%
same,%Inh,ROCK2; [1],49%
same,%Inh,ROS1,0%
CCn1c(-c2nonc2N)nc2c(C#CC(C)(C)O)ncc(OCCCCN)c21.O=C(O)C(F)(F)F.O=C(O)C(F)(F)F [GSK507274],%Inh,PRKD3,0%
same,%Inh,PRKG1; 1 µM,64%
same,%Inh,PRKG2,96%
same,%Inh,PRKR,0%
same,%Inh,PRKX; 1 µM,94.1%
same,%Inh,PRP4,2%
same,%Inh,PYK2,0%
same,%Inh,QSK,5%
same,%Inh,RAF1,13%
same,%Inh,RET,1%
same,%Inh,RIOK1,16%
same,%Inh,RIOK2,0%
same,%Inh,RIOK3,0%
same,%Inh,RIPK1,0%
same,%Inh,RIPK2,18%
same,%Inh,RIPK4,0%
same,%Inh,RIPK5,4%
same,%Inh,ROCK1,97.2%
same,%Inh,ROCK2; 1 µM,95.3%
same,%Inh,ROS1,0%
CC(C)c1nc(-c2cccc(NS(=O)(=O)c3c(F)cccc3F)c2F)c(-c2ccnc(Nc3ccc(N4CCOCC4)nc3)n2)s1 [GSK2008607],%Inh,PRKD3,100%
same,%Inh,PRKG1; [1],0%
same,%Inh,PRKG2,0%
same,%Inh,PRKR,29%
same,%Inh,PRKX; [1],0%
same,%Inh,PRP4,0%
same,%Inh,PYK2,3%
same,%Inh,QSK,90.5%
same,%Inh,RAF1,100%
same,%Inh,RET,99.7%
same,%Inh,RIOK1,22%
same,%Inh,RIOK2,0%
same,%Inh,RIOK3,17%
same,%Inh,RIPK1,0%
same,%Inh,RIPK2,96.3%
same,%Inh,RIPK4,15%
same,%Inh,RIPK5,92.6%
same,%Inh,ROCK1,0%
same,%Inh,ROCK2; [1],0%
same,%Inh,ROS1,35%
C[C@@H](Oc1cc(-n2cnc3cc(-c4ccnc(NCCS(C)(=O)=O)c4)ccc32)sc1C(N)=O)c1ccccc1Cl [GSK907232],%Inh,PRKD3,0%
same,%Inh,PRKG1; [1],10%
same,%Inh,PRKG2,0%
same,%Inh,PRKR,0%
same,%Inh,PRKX; [1],0%
same,%Inh,PRP4,60%
same,%Inh,PYK2,24%
same,%Inh,QSK,14%
same,%Inh,RAF1,18%
same,%Inh,RET,51%
same,%Inh,RIOK1,90.6%
same,%Inh,RIOK2,22%
same,%Inh,RIOK3,76%
same,%Inh,RIPK1,45%
same,%Inh,RIPK2,14%
same,%Inh,RIPK4,14%
same,%Inh,RIPK5,5%
same,%Inh,ROCK1,0%
same,%Inh,ROCK2; [1],0%
same,%Inh,ROS1,13%
Cc1ccc(F)c(C(=O)Nc2cccc(-c3nn4ccccc4c3-c3ccnc(Nc4cccc(F)c4)n3)c2)c1F [GSK361061],%Inh,PRKD3,32%
same,%Inh,PRKG1; [1],18%
same,%Inh,PRKG2,0%
same,%Inh,PRKR,0%
same,%Inh,PRKX; [1],12%
same,%Inh,PRP4,15%
same,%Inh,PYK2,0%
same,%Inh,QSK,17%
same,%Inh,RAF1,87%
same,%Inh,RET,96.3%
same,%Inh,RIOK1,23%
same,%Inh,RIOK2,26%
same,%Inh,RIOK3,5%
same,%Inh,RIPK1,2%
same,%Inh,RIPK2,61%
same,%Inh,RIPK4,4%
same,%Inh,RIPK5,0%
same,%Inh,ROCK1,0%
same,%Inh,ROCK2; [1],3%
same,%Inh,ROS1,21%
CCc1ccc(-c2ccc3c(c2)-c2c(cnn2C)S(=O)(=O)N3C)cc1,%Inh,PRKD3,0%
same,%Inh,PRKG1; [1],0%
same,%Inh,PRKG2,0%
same,%Inh,PRKR,6%
same,%Inh,PRKX; [1],16%
same,%Inh,PRP4,10%
same,%Inh,PYK2,0%
same,%Inh,QSK,0%
same,%Inh,RAF1,19%
same,%Inh,RET,5%
same,%Inh,RIOK1,0%
same,%Inh,RIOK2,12%
same,%Inh,RIOK3,0%
same,%Inh,RIPK1,0%
same,%Inh,RIPK2,0%
same,%Inh,RIPK4,9%
same,%Inh,RIPK5,26%
same,%Inh,ROCK1,0%
same,%Inh,ROCK2; [1],0%
same,%Inh,ROS1,3%
Cl.Cl.NCC(NCc1ccc(-c2ccnc3[nH]ccc23)s1)c1ccccc1 (centres unmarked) [GSK1321565],%Inh,PRKD3,56%
same,%Inh,PRKG1; [1],97.1%
same,%Inh,PRKG2,97.8%
same,%Inh,PRKR,0%
same,%Inh,PRKX; [1],94.2%
same,%Inh,PRP4,86%
same,%Inh,PYK2,9%
same,%Inh,QSK,0%
same,%Inh,RAF1,2%
same,%Inh,RET,49%
same,%Inh,RIOK1,100%
same,%Inh,RIOK2,44%
same,%Inh,RIOK3,98.4%
same,%Inh,RIPK1,2%
same,%Inh,RIPK2,0%
same,%Inh,RIPK4,47%
same,%Inh,RIPK5,0%
same,%Inh,ROCK1,100%
same,%Inh,ROCK2; [1],99.4%
same,%Inh,ROS1,60%
